Potency data for 26 molecules are collected here from PubChem BioAssay (NCATS).

Each structure is given as a SMILES string. Inconclusive results are not listed. A number with no mark means an inactive call. The source made the active and inactive calls. Calls come from the whole dose curve; as a rule, active = well fitted curve in the direction sought with a large enough effect; inconclusive = small, poorly fitted or top-dose-only effect, or another doubt; inactive = no such curve, though single readings can be large; an effect the other way counts as inactive or inconclusive.

The nature of assay [1]: qHTS of pediatric cancer cell lines to identify multiple opportunities for drug repurposing: Confirmatory screen for MG 63 (6-TG R) cells (AID 1347119). Note: nearly all actives have a fitted effect of over 55% in size. Note: potency is the fitted concentration of half-maximal effect. The essentials: (§1)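 Viability after 48 h compound treatment at 37C, 500-1,000 cells/well, read as ATP luminescence with CellTiter-Glo. Primary screens used 11-point (MIPE, 0.78 nM-46 µM) or 8-point (NPC, 0.59 nM-46 µM) final concentrations; follow-up screens used 11-point dilutions.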
A general note: qHTS replaces the single test concentration by a dilution series.

Assay [2] is described as follows: qHTS of pediatric cancer cell lines to identify multiple opportunities for drug repurposing: Confirmatory screen for control Hh wild type fibroblast cells (AID 1347121). Note: nearly all actives have a fitted effect of over 70% in size. Note: potency is the fitted concentration of half-maximal effect. The essentials:
as §1

The nature of assay [3]: qHTS of pediatric cancer cell lines to identify multiple opportunities for drug repurposing: Confirmatory screen for Rh41 cells (AID 1347123).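 Note: 48 h compound exposure; nearly all actives have a fitted effect of over 60% in size.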 Note: potency is the fitted concentration of half-maximal effect. An outline of the steps:
as §1

The nature of assay [4]: qHTS of pediatric cancer cell lines to identify multiple opportunities for drug repurposing: Confirmatory screen for RD cells (AID 1347124).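 Note: cells exposed to compound for 48 h before viability readout; nearly all actives have a fitted effect of over 65% in size.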 Note: potency is the fitted concentration of half-maximal effect. An outline of the steps:
as §1

Assay [5] in a line: qHTS of pediatric cancer cell lines to identify multiple opportunities for drug repurposing: Confirmatory screen for Saos-2 cells (AID 1347127). Note: nearly all actives have a fitted effect of over 60% in size. Note: potency is the fitted concentration of half-maximal effect. An outline of the steps:
as §1

The nature of assay [6]: qHTS of pediatric cancer cell lines to identify multiple opportunities for drug repurposing: Confirmatory screen for OHS-50 cells (AID 1347128).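 Note: compound exposure lasted 48 h at 37 degrees C; nearly all actives have a fitted effect of over 55% in size.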 Note: potency is the fitted concentration of half-maximal effect. The essentials:
as §1

The nature of assay [7]: qHTS of pediatric cancer cell lines to identify multiple opportunities for drug repurposing: Confirmatory screen for SK-N-SH cells (AID 1347129).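 Note: cells exposed to compound for 48 h before viability read; nearly all actives have a fitted effect of over 60% in size.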 Note: potency is the fitted concentration of half-maximal effect. An outline of the steps: as §1
Assay [8] concerns Zika virus NS2B-NS3 protease. Kind of assay: Primary screen GU AMC qHTS for Zika virus inhibitors (AID 1347154). Note: nearly all actives have a fitted effect of over 70% in size. Note: potency is the fitted concentration of half-maximal effect. An outline of the steps:
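Unlinked Zika NS2B hydrophilic domain–NS3 protease complex at 25 nM in 10 mM Tris-HCl pH 8.0, 0.01% Tween 20, with an AMC peptide substrate. Fluorescence change (340/450 nm) over 15 min at room temperature, normalized to controls, fitted to 4-parameter Hill.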

Assay [9] can be described thus: qHTS of pediatric cancer cell lines to identify multiple opportunities for drug repurposing: Confirmatory screen for Rh18 cells (AID 1347125). Note: nearly all actives have a fitted effect of over 55% in size. Note: potency is the fitted concentration of half-maximal effect. An outline of the steps: as §1
Assay [10] is described as follows: qHTS of pediatric cancer cell lines to identify multiple opportunities for drug repurposing: Confirmatory screen for Rh30 cells (AID 1347126). Note: nearly all actives have a fitted effect of over 55% in size. Note: potency is the fitted concentration of half-maximal effect. An outline of the steps: as §1
In assay [11] the test system is Zika virus NS2B-NS3 protease (unlinked complex). In words: Primary screen GU Rhodamine qHTS for Zika virus inhibitors: Unlinked NS2B-NS3 protease assay (AID 1347159). Note: nearly all actives have a fitted effect of over 60% in size. An outline of the steps:
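Unlinked NS2B/NS3, 25 nM; Rhod110 peptide, 1.5 microM; compounds, up to 114 microM. Reaction run 15 min at RT in 10 mM Tris-HCl pH 8.0, 0.01% Tween 20; kinetic fluorescence change fitted with a 4-parameter Hill model.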

Assay [12] has the same test system. Kind of assay: Confirmatory screen GU AMC qHTS for Zika virus inhibitors (AID 1347153). Note: nearly all actives have a fitted effect of over 70% in size. Note: potency is the fitted concentration of half-maximal effect. The essentials: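 Unlinked enzyme 25 nM, Tris pH 8.0/0.01% Tween 20; cpd 15 min RT, dark; + AMC substrate 10 µM (Km 18.3 µM); 340/450 nm read at t0 and 15 min; % inhibition → 4-param fit.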
The target of assay [13] is Furin (Homo sapiens) (UniProt P09958). Kind of assay: Furin counterscreen qHTS for Zika virus inhibitors (AID 1347149). Note: potency is the fitted concentration of half-maximal effect; nearly all actives have a fitted effect of over 70% in size. The essentials:
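Counterscreen measures cleavage of 2 microM BOC-RVRR-AMC, below its ~15 microM Km, by 5 nM full-length human furin at pH 7.0 after a 15-min compound preincubation. Inhibition derives from the 15-min fluorescence increase at 37C.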
On the technique in general: The purpose of a counterscreen is to sort out artefacts and off-target activity.

The nature of assay [14]: qHTS of pediatric cancer cell lines to identify multiple opportunities for drug repurposing: Confirmatory screen for U-2 OS cells (AID 1347122). Note: potency is the fitted concentration of half-maximal effect; nearly all actives have a fitted effect of over 65% in size. An outline of the steps: as §1
The nature of assay [15]: ZIKV-mCherry secondary qHTS for Zika virus inhibitors (AID 1347158). Note: top concentration of the series differs between compounds. An outline of the steps: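 Read-out is percent infection: mCherry-positive Vero cells (nuclear-proximal intensity >450 RFU, 3 SD above negative controls) counted by high-content imaging of Hoechst-stained, PFA-fixed wells after 48-72 h with ZIKV-mCherry at MOI 1 and compound.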

Chain of Furin (Homo sapiens) (P09958 whole entry, looked up): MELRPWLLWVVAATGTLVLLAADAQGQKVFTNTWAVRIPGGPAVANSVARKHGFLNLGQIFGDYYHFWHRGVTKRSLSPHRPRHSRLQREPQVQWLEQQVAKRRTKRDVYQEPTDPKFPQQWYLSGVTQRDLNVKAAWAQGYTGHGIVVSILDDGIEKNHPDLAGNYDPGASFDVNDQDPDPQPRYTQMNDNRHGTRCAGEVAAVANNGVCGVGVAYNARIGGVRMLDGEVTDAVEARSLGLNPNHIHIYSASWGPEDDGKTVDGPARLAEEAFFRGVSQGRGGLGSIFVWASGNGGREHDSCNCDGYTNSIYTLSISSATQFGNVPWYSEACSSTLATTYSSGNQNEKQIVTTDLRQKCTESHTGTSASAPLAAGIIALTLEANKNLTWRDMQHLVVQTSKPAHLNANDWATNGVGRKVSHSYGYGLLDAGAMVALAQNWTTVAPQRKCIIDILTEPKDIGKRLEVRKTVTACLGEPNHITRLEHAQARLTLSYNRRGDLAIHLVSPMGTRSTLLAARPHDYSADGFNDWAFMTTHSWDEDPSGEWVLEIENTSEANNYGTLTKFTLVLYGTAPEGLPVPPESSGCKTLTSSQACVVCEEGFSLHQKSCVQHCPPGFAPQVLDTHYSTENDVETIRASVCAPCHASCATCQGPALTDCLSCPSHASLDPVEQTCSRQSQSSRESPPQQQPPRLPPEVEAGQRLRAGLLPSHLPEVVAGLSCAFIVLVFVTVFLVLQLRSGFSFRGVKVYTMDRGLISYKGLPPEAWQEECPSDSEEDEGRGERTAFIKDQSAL

`C=CCn1c(=O)c2cnc(Nc3ccc(N4CCN(C)CC4)cc3)nc2n1-c1cccc(C(C)(C)O)n1`: the Potency in assay [1] was 1.31 µM (active); in [3], 1.17 µM (active); in [4] it was 0.737 µM (active); in [5] it was 1.31 µM (active); in [6], 1.04 µM (active); in assay [7], 3.32 µM (active). Further, in assay [2], the Potency result is “inactive”.

Consider `O=C(CCCCCCNC(=O)c1cnc(N(c2ccccc2)c2ccccc2)nc1)NO`, for which the Potency result in assay [8] was “inactive”.

In the case of `CC(C)CC(=O)Nc1n[nH]c2c1CN(C(=O)C1CCN(C)CC1)C2(C)C`, the Potency entry in assay [2], in assay [9], in assay [10], in assay [8] and in [11] was “inactive” throughout. Also, the Potency in [4] is 6.57 µM (active); in assay [6] it was 5.85 µM (active); in assay [7], 4.18 µM (active).

For `COc1cc2ncnc(Nc3ccc(F)c(Cl)c3)c2cc1NC(=O)C=CCN1CCCCC1`, the Potency result in assay [8] is “inactive”.

Turning to `Nc1ccc(S(=O)(=O)Nc2ncccn2)cc1`, the Potency result in assay [8] was “inactive”.

Regarding `Cc1cccc(C=NNc2cc(N3CCOCC3)nc(OCCc3ccccn3)n2)c1`, in [8], the Potency result was “inactive”.

With `COc1cc(C(=O)NS(=O)(=O)c2ccccc2C)ccc1Cc1cn(C)c2ccc(NC(=O)OC3CCCC3)cc12`, the Potency is 17.1 µM (active) in [12] and 12.6 µM (active) in [8].

On to `COc1cc2c(Oc3ccc4[nH]c(C)cc4c3F)ncnc2cc1OCCCN1CCCC1`, for which the Potency entry in [8] was “inactive”.

Consider `Cc1nc(Nc2n[nH]c3c2CN(C(=O)N[C@H](CN(C)C)c2ccccc2)C3(C)C)c2sccc2n1`, for which the Potency entry in assay [2], in [3], in assay [4], in assay [10], in assay [5] and in [7] was “inactive” throughout. The Potency entry in assay [8] was “inactive”.

Regarding `CCOC(=O)C1=C(C)NC2=C(C(=O)CC(C)(C)C2)C1c1ccc(-c2ccccc2)cc1` (stereo unspecified), the Potency in [13] was 19.2 µM (active); in assay [8], 17.1 µM (active). In addition, the Potency entry in assay [11] is “inactive”.

Regarding `COc1cc(C(=O)N2CCC(N3CCN(C)CC3)CC2)ccc1Nc1ncc2c(n1)N(C)c1ccccc1C(=O)N2C`, in assay [8], the Potency entry was “inactive”.

`CN1CCN(c2ccc3nc(-c4c(N)c5c(F)cccc5[nH]c4=O)[nH]c3c2)CC1`: the Potency entry in [8] was “inactive”.

Take `CC(C)(C)c1cc(C(C)(C)C)c(NC(=O)c2c[nH]c3ccccc3c2=O)cc1O`: the Potency in [1] was 20.8 µM (active); in assay [4] it was 29.3 µM (active); in [5] it was 16.5 µM (active). Moreover, the Potency entry in assay [10] and in assay [8] was “inactive” in each case.

`Cc1c(Cn2c(C)nc3c(C(=O)O)cc(N4CCOCC4)cc32)cccc1C(F)(F)F`: the Potency entry in assay [1], in assay [2], in assay [4], in [9], in [10] and in [5] was “inactive” each time.

Turning to `O=C(NCCCNc1nc(Nc2cccc(NC(=O)N3CCCC3)c2)ncc1I)c1cccs1`, the Potency entry in assay [8] is “inactive”.

As for `CN[C@H]1CCc2cc(OC)c(OC)c(OC)c2-c2ccc(OC)c(=O)cc21`, the Potency result in assay [2], in assay [9], in [10] and in assay [8] was “inactive” in each case. The Potency was 208 nM (active) in assay [14] and 0.104 µM (active) in assay [4].

Consider `CCc1c2c(nc3ccc(O)cc13)-c1cc3c(c(=O)n1C2)COC(=O)[C@]3(O)CC`, for which the Potency result in assay [2], in assay [5], in [6] and in assay [8] was “inactive” throughout. The Potency was 3690 nM (active) in assay [14], 1.47 µM (active) in [10] and 3.32 µM (active) in [7].

For the molecule `Cc1cc(CN2CCN(c3c(Br)cnc4nc(-c5ccc(N6CCN(C)CC6)cc5)[nH]c34)CC2)no1`, the Potency in assay [13] and in assay [8] was 24.1 µM (active) throughout. The Potency entry in assay [15] and in [11] was “inactive” throughout.

As to `COc1cc(OC2CCN(C)CC2)ccc1Nc1ncc2c(n1)n(C1CCCC1)c(=O)n2C`, in assay [8], the Potency entry is “inactive”.

For `Nc1ccc(C(=O)c2cc3c(ccc4ccccc43)[nH]2)cc1`, in assay [8], the Potency result is “inactive”.

As for `CCC[C@H](NC(=O)C(C#N)=Cc1cccc(Br)n1)c1ccccc1`, the Potency result in [8] is “inactive”.

Turning to `CCN(CC)CCCCNc1ncc2cc(-c3cc(OC)cc(OC)c3)c(NC(=O)NC(C)(C)C)nc2n1`, the results for the Potency in assay [13] and in assay [8] were 24.1 µM (active) and 21.5 µM (active), respectively. The Potency entry in assay [12] is “inactive”.

As for `CC(NCc1ccc2c(c1)nc(NC(=O)c1ccc(-c3cn[nH]c3)s1)n2CC(C)(C)O)C(C)(C)C` (stereo unspecified), the Potency in [1] was 1.31 µM (active); in assay [2], 7.37 µM (active); in assay [14] it was 928 nM (active); in assay [3] it was 0.737 µM (active); in assay [4], 0.928 µM (active); in assay [9], 2.61 µM (active). Moreover, the Potency in assay [10] is 0.657 µM (active); in assay [5] it was 0.928 µM (active); in assay [6] it was 0.827 µM (active); in assay [7] it was 0.833 µM (active).

`CC(C)(C)OC(=O)Nc1ccc(-c2cc(C(=O)NCCCCCCC(=O)NO)no2)cc1`: the Potency entry in assay [2] and in assay [8] was “inactive” each time. For the same molecule, the Potency is 1470 nM (active) in [14]; 1.85 µM (active) in assay [3]; 5.22 µM (active) in assay [4]; 4.65 µM (active) in [9]; 10.4 µM (active) in [10]; 2.35 µM (active) in [7].

Take `CN1c2cc(O)c(N=NC(N)=O)cc2CC1S(=O)(=O)O` (stereo unspecified): the Potency result in [8] was “inactive”.

In the case of `CN1CCC(CNc2ccc3ncc(-c4cccc(OC(F)(F)F)c4)n3n2)CC1`, the Potency was 21.5 µM (active) in assay [13] and 24.1 µM (active) in assay [8]. Moreover, the Potency result in assay [11] is “inactive”.
